Hit rate of the full screen: of about 360,000 compounds, about 11,000 (3.1%) were called active. Inconclusive results (about 2%) are left out. For the sample, actives were picked, then their nearest neighbours and some compounds at random. A number with no mark means an inactive call. No stated cut-off is given here; in the data, active means fluorescence intensity above about 16000; inconclusive means no clear call, values can overlap the other calls; inactive means below that.

The nature of this experiment: counter-screen for toxin protease inhibitors: compound fluorescence, primary screen, artefact control for toxin protease inhibitor project, biochemical, multiplex microsphere, HTS (AID 624483). The following applies: compound autofluorescence counterscreen, microsphere flow cytometry; hits give high values. On the technique in general: A counterscreen serves to expose hits that act by an unwanted route or on another target.
On to `C=CCSc1nnc(Cn2c(=O)sc3ccccc32)n1C`, for which the fluorescence intensity is 5480.
Then `COC(=O)c1ccc(CSc2nncn2N)cc1`, with 4020; and `COc1cccc(C(NC(C)=O)c2nc(-c3ccccc3OC)cs2)c1` (centres undefined), with 3680.
`COc1ccc(C(C#N)=C2C=CC(=NO)c3ccccc32)cc1`: the fluorescence intensity is 5680.
Then `O=C(COC(=O)Cc1ccccc1F)NNC(=O)c1ccc(Cl)cc1`, with 5990; and `CNC(=S)N1N=C(c2ccccc2)CC1c1ccc(Br)cc1` (centres undefined), with 23900 (active).
As to `CC(=O)NCC(=O)N1CCC(n2nccc2NC(=O)CCCc2ccccc2)CC1`, the fluorescence intensity is 6400.
For `CC(=O)Nc1ccc(SCC(=O)Nc2ccccc2Oc2ccccc2)cc1`, the fluorescence intensity is 2020.
Then `Cc1ccc(CSc2nnc(-c3cnccn3)n2C)cc1`, with 4420; and `COc1cc(CNc2ncnc3c2ncn3[C@H]2CN(Cc3cccs3)C[C@@H](CO)O2)cc(OC)c1OC`, with 2940; and `O=C(CSc1nc2cccc(F)c2c(=O)n1-c1ccccc1)Nc1ccc2c(c1)CCC2`, with 4620.
`CN(C)CCN1CCN(c2cc(-c3cccc(Cl)c3)nc3ccnn23)CC1`: the fluorescence intensity is 3570.
Consider `O=C(Nc1cccc(Cc2ccccc2)c1)Nc1ccc2nc([C@@H]3O[C@H](CO)[C@@H](O)[C@H](O)[C@H]3O)[nH]c2c1`, for which the fluorescence intensity is 5830.
In the case of `COc1ccc(Br)c(Cn2c(C)c(C(=O)NCc3cccs3)sc2=O)c1` it was 5140; in that of `O=C(Nc1cccc(NC(=O)c2ccco2)c1)c1cnccn1`, 23700 (active).
Then `CCOc1ccc(NC(=O)CN(C)C(=O)CCSc2ccc(F)cc2)cc1OCC`, with 3520; and `Cc1ccc(-c2nc(C)sc2CC(=O)OCC(=O)Nc2c(F)cccc2F)cc1`, with 2600.
For `CC(C)CNS(=O)(=O)c1ccc(CCC(=O)NCc2ccc(Cl)cc2)cc1`, the fluorescence intensity is 3570.
Consider `CC(C)Cc1ccc(-c2cc3nc(NCc4cccc(Cl)c4)ccn3n2)cc1`, for which the fluorescence intensity was 3700.
For `Cc1ccc(C(c2nnnn2CS(=O)(=O)c2ccc(C)cc2)N2CCC(C)CC2)cc1` (centres undefined), the fluorescence intensity is 4360.
With `O=C(CSc1nnc(-c2ccncc2)n1-c1ccc(Cl)cc1)Nc1ccc(C(=O)O)cc1`, the fluorescence intensity is 3940.
Take `O=C(O)Cc1ccc(NC(=O)C2CCCCC2C(=O)O)cc1` (centres undefined): the fluorescence intensity was 4130.
Consider `Nc1c(-c2ccccc2)nnn1Cc1ccccc1`, for which the fluorescence intensity is 5560.
In the case of `Nc1nc2c(ncn2[C@@H]2O[C@H](CNS(=O)(=O)N3CCc4ccccc4C3)[C@@H](O)[C@H]2O)c(=O)[nH]1` it was 5780.
Consider `COC(=O)c1cc(OC)c(OC)cc1NC(=O)C1CCCO1` (centres undefined), for which the fluorescence intensity was 18500 (active).
`COC(=O)c1ccc(C2C(Oc3ccccc3C)C(=O)N2CCc2ccc(OC)c(OC)c2)cc1` (centres undefined): the fluorescence intensity was 2780.
Regarding `CCCCCCOC(=O)NCC(O)c1ccccc1` (centres undefined), the fluorescence intensity was 17600 (active).
Regarding `Cc1ccc(CN2C(=O)N/C(=C/c3cc(C)n(-c4ccccn4)c3C)C2=O)cc1`, the fluorescence intensity was 9250.
Turning to `CSc1ncnc2c1ncn2CCCNCC1CCCCC1`, the fluorescence intensity was 3580.
For `OC(c1ccccc1)C(CN1CCOCC1)c1ccccc1` (centres undefined), the fluorescence intensity is 4580.
Turning to `CCn1ncc(C2=NOC(C(=O)N3CCN(c4ccccc4)CC3)C2)c1C` (centres undefined), the fluorescence intensity was 9650.
In the case of `CC1(C(=O)NCc2ccc3c(c2)OCO3)CCN1C(=O)Cc1cccc2ccccc12` (centres undefined) it was 2930.
In the case of `CC(=O)Nc1cccc(OCC(=O)/C=C2\N(C)c3ccccc3C2(C)C)c1` it was 3790.
For `Brc1ccc(C2CC(c3ccccc3)=Nc3ccccc3N2)cc1` (centres undefined), the fluorescence intensity was 2950.
With `COc1ccc(CC(N)c2csc(NC(=O)Cc3ccccc3)n2)cc1` (centres undefined), the fluorescence intensity is 3080.
As for `N[C@@H](Cc1c[nH]c2ccccc12)c1nnc(SCc2c(F)cccc2Cl)o1`, the fluorescence intensity was 22800 (active).
Consider `Cc1ccc(-c2nnc(SCC(=O)N/N=C/c3cccs3)n2-c2ccc(C)cc2)cc1`, for which the fluorescence intensity was 2620.
Regarding `CCOC(=O)c1c(C)n(C)c2ccc(OC)c(NS(=O)(=O)CC)c12`, the fluorescence intensity is 2300.
`COc1ccc(/C=C2\CCCC3C2=NN(C(=O)c2scnc2C)C3c2ccc(OC)cc2)cc1` (centres undefined): the fluorescence intensity is 22800 (active).
`Cn1c(=O)[nH]c(=O)c2c1nc(N(CCO)Cc1ccccc1)n2Cc1ccccc1Cl`: the fluorescence intensity is 19800 (active).
With `COc1ccc(NC2=CC(=S)NC(C)(C)C2)cc1`, the fluorescence intensity is 26300 (active).
As for `CCOC(=O)C1=C(CSc2nccn2C)NC(=O)NC1c1ccc(OC)cc1` (centres undefined), the fluorescence intensity was 24300 (active).
For the molecule `COc1ccc(-n2c(SCC(=O)OC(C)C)nnc2-c2ccccn2)cc1`, the fluorescence intensity is 23500 (active).
In the case of `CC(C)CNC(=O)C1(C)CCCN1C(=O)CSc1ccccc1` (centres undefined), the fluorescence intensity was 3520.
In the case of `CCCSc1nsc(N)n1` it was 17300 (active); in that of `CCCc1c(-c2ccccc2F)ncn1Cc1ccccc1OC`, 6360; in that of `CCOc1ccc(NC(=S)N2CCCCCC2)cc1`, 4120.
Consider `Cc1ccc(C(C)C)c(OCc2nnc(SCC(=O)Nc3nccs3)n2C)c1`, for which the fluorescence intensity was 17800 (active).
For `CC(=O)Nc1ccc(S(=O)(=O)NC2Cc3ccccc3C2)cc1`, the fluorescence intensity was 4250.
Take `COc1ccc(N2CCN(CCNC(=O)Nc3cc(Cl)ccc3Cl)CC2)cc1`: the fluorescence intensity is 3500.
`CN(Cc1ccccc1)c1nc2c(c(=O)[nH]c(=O)n2C)n1CCSc1nc2ccccc2[nH]1`: the fluorescence intensity was 3450.
With `CCOC(=O)c1cnc(SCC(=O)NCc2ccco2)nc1N`, the fluorescence intensity is 9800.
On to `CCCCN1C(=O)C(CC(=O)NCc2cccs2)CC(C(=O)N2CCCCCC2)=C1C` (centres undefined), for which the fluorescence intensity was 5770.
In the case of `COc1ccc(CNC(=O)C2CC(c3ccc(C(F)(F)F)cc3)=NO2)cc1` (centres undefined), the fluorescence intensity was 4040.
With `Cc1cnc(NC(=O)C2CCCC2)s1`, the fluorescence intensity was 3280.
Then `C=C1C(=O)[C@]23C[C@H]1CCC2[C@@]1(C)C(C[C@@H]3O)[C@](C)(C(=O)O)CC[C@@H]1O` (some centres undefined), with 4260; and `CCCOc1ccc(F)cc1-c1cc(C(=O)Nc2ccc(F)cc2)[nH]n1`, with 3520.
On to `COc1ccc(CNc2nc(NCc3ccc(OC)cc3)c3ncn(C4CCCC4)c3n2)cc1`, for which the fluorescence intensity was 4490.
As to `Cc1sc2nc(CC(N)=O)[nH]c(=O)c2c1-c1ccccc1`, the fluorescence intensity is 2450.
